According to the supplement of paper PMC6953052:
Structures can show the parent of a compound that is named as a salt. The full ranking holds about 1,700 compounds; the median of “fraction of GFP-LC3-positive cells (≥5 vesicles/cell)” is about 0.058, and the highest 2% start at about 0.59. Many of the other results were omitted from the sample, so the highest values are more common in it than they were.

tested on: CbCln3 +/+ GFP-LC3 cerebellar neuronal cells; assay: fraction of GFP-LC3-positive cells (≥5 vesicles/cell); higher = more autophagosome accumulation
Summary of the method: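 Wild-type or mutant CbCln3 cerebellar cells stably expressing GFP-LC3 (2 × 10^3/well, 384-well) received ~50 nL compound in DMSO by pin transfer, in duplicate, for 24 h at 33 °C. Hoechst 33342 and LysoTracker Red were added for the final 30 min before 3.2% PFA fixation and 10× imaging of three fields per well. CellProfiler counted GFP-LC3 vesicles per cell. The value is the fraction of cells with 5 or more vesicles, averaged over duplicates, with out-of-focus images excluded.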

| SMILES | fraction of GFP-LC3-positive cells |
| --- | --- |
| CC(C)(C)c1cc(C=C(C#N)C#N)cc(C(C)(C)C)c1O [tyrphostin 9] | 0.67 |
| CC(C)(C)c1cc(C=C(C#N)C#N)cc(C(C)(C)C)c1O | 0.357 |
| N#CC(C#N)=Cc1ccc(O)c(O)c1 | 0.094 |
| N#CC(C#N)=Cc1cc(O)c(O)c(O)c1 | 0.0475 |
| CCN(CC)C(=O)N[C@H]1C[C@@H]2c3cccc4[nH]cc(c34)C[C@H]2N(C)C1.O=C(O)/C=C\C(=O)O [S(-)-terguride hydrogen maleate] | 0.0461 |
| CC(C)[C@]12O[C@H]1[C@@H]1O[C@]13[C@]1(O[C@H]1C[C@H]1C4=C(CC[C@@]13C)C(=O)OC4)[C@@H]2O [Triptolide] | 0.268 |
| Cl.NCCc1c[nH]c2ccc(O)cc12 [Serotonin hydrochloride] | 0.0685 |
| C#CCN(C)[C@H](C)Cc1ccccc1.Cl [Selegiline hydrochloride] | 0.0621 |
| C[N+]1(C)CCCC(OC(=O)C(O)(c2ccccc2)c2ccccc2)C1.[Br-] (stereo not drawn) [Mepenzolate bromide] | 0.0681 |
| COC1=C[C@@H]2C3=C([C@@H]2C1=O)[C@@H](NC(C)=O)CCc1cc(OC)c(OC)c(OC)c13 [Lumicolchicine gamma] | 0.0307 |
| COc1cc2c(c(OC)c1OC)-c1ccc(O)c(=O)cc1[C@@H](N)CC2 [Trimethylcolchicinic acid] | 0.0619 |
| COc1cc2c(c(OC)c1OC)-c1ccc(OC)c(=O)cc1[C@@H](NC(C)=O)CC2 [Colchicine] | 0.778 |
| CC(C)(O)[C@H]1O[C@H]2CC[C@@]3(C)[C@@](O)(CC[C@H]4Cc5c([nH]c6ccccc56)[C@@]43C)C2=CC1=O | 0.0216 |
| C/C=C(/C)C(=O)O[C@H]1C(C)=C2[C@H]([C@@H]1OC(=O)CCCCCCC)[C@@](C)(OC(C)=O)C[C@H](OC(=O)CCC)[C@@]1(O)[C@H]2OC(=O)[C@@]1(C)O | 0.665 |
| Cl.O[C@@H]1CCCC[C@H]1N1CCC(c2ccccc2)CC1 [L(-)-vesamicol hydrochloride] | 0.076 |
| CC(C)N(CCC(C(N)=O)(c1ccccc1)c1ccccn1)C(C)C (stereo not drawn) [Disopyramide] | 0.0661 |
| COc1cc2c(cc1O)[C@@H]1Cc3ccc(OC)c(O)c3CN1CC2 [Scoulerine] | 0.588 |
| O.O.O.O=C1OC2(c3cc(Br)c([O-])cc3Oc3c2cc(Br)c([O-])[c]3[Hg][OH])c2ccccc21.[Na+].[Na+] (stereo not drawn) [Merbromin] | 0.957 |
| CCCCC/C=C\C/C=C\C/C=C\C/C=C\CCCC(=O)NCc1ccc(O)c(OC)c1 [Arvanil] | 0.144 |
| CC[C@@]1(O)C(=O)OCc2c1cc1n(c2=O)Cc2cc3ccccc3nc2-1 [Camptothecine (S,+)] | 0.321 |

| SMILES | fraction of GFP-LC3-positive cells |
| --- | --- |
| OC[C@H]1O[C@@H](n2cnc3cc(Cl)c(Cl)cc32)C(O)[C@H]1O (stereo partly drawn) | 0.0687 |
| C=C1[C@@H](O)C2O[C@@]3(CCC2O[C@@H]1C(O)C[C@H](C)C1O[C@@]2(CCCCO2)CC[C@H]1C)CC[C@@H](/C=C/[C@@H](C)[C@@H]1CC(C)=C[C@@]2(O[C@H](C[C@@](C)(O)C(=O)O)CCC2O)O1)O3 (stereo partly drawn) [okadaic acid] | 0.831 |
| CCN1C[C@]2(COC)CC[C@H](O)[C@]34C1[C@H](C[C@H]23)[C@@]1(O)C[C@H](OC)[C@H]2C[C@@H]4[C@@H]1[C@H]2OC(C)=O [Condelphine] | 0.043 |
| O=C(O)/C=C\C(=O)O.O=C(O)/C=C\C(=O)O.c1ccc2nc(N3CCNCC3)ccc2c1 [Quipazine dimaleate salt] | 0.041 |
| C[C@H]1CCC/C=C/C2C[C@H](O)C[C@H]2[C@H](O)/C=C/C(=O)O1 (stereo partly drawn) [brefeldin A] | 0.0802 |
| C=C1[C@@H](C)[C@H]2[C@H](Cc3ccccc3)NC(=O)[C@]23[C@H](OC(C)=O)/C=C/[C@](C)(O)C(=O)[C@@H](C)C/C=C/[C@H]3[C@@H]1O [cytochalasin D] | 0.411 |
| CCCC[C@@H](C)[C@@H](OC(=O)C[C@@H](CC(=O)O)C(=O)O)[C@H](C[C@@H](C)C[C@H](O)CCCC[C@@H](O)C[C@H](O)[C@H](C)N)OC(=O)C[C@H](CC(=O)O)C(=O)O [Fumonisin B1] | 0.0462 |
| CCN1C[C@]2(C)CC[C@H](O)[C@]34C1[C@H](C[C@H]23)[C@@]1(O)C[C@H](OC)[C@H]2C[C@@H]4[C@@H]1C2O (stereo partly drawn) [Karakoline] | 0.0388 |
| CNc1ccc2oc(C[C@@H]3OC4(CC[C@@H]3C)O[C@H](C(C)C(=O)c3ccc[nH]3)[C@H](C)C[C@H]4C)nc2c1C(=O)O (stereo partly drawn) | 0.276 |
| C=C(C)[C@H]1O[C@H]2CC[C@@]3(C)[C@@](O)(CC[C@H]4[C@@H]5OC(C)(C)[C@H]6C[C@@H]7C(=C)Cc8c(Cl)cc9[nH]c(c5c9c8[C@@]76O)[C@@]43C)[C@]23O[C@@H]3[C@H]1O | 0.667 |
| CN1C2CCCC1CC(=O)C2.Cl [Pseudopelletierine hydrochloride] | 0.111 |
| CN[C@@H]1C[C@H]2O[C@@](C)([C@@H]1OC)n1c3ccccc3c3c4c(c5c6ccccc6n2c5c31)C(=O)NC4 [staurosporine] | 0.542 |
| CCCCCCCCCCCCCCCCOC[C@H](COP(=O)([O-])OCC[N+](C)(C)C)OC(C)=O | 0.0259 |
| CCCCCC1OC1C/C=C\CCCCCCCC(=O)O (stereo not drawn) | 0.062 |
| CCCCCC1OC1C/C=C\CCCCCCCC(=O)O (stereo not drawn) [Leukotoxin B (12,13-EODE)] | 0.0763 |
| Cc1nccc2c1[nH]c1ccccc12.Cl [Harmane hydrochloride] | 0.0738 |
| Cc1c2ccncc2c(C)c2c1[nH]c1ccccc12 [Ellipticine] | 0.984 |
| O=C1C=C2C=C[C@@H]3CC2(O1)[C@H]1CCCCN31 [Securinine] | 0.0519 |
| CC(C)(C)NCC(O)c1cc(Cl)c(N)c(Cl)c1.Cl (stereo not drawn) [Clenbuterol hydrochloride] | 0.0519 |
| CC[C@@H](CO)NC(=O)[C@@H]1C=C2c3cccc4[nH]cc(c34)C[C@H]2N(C)C1.O=C(O)/C=C\C(=O)O [Methylergometrine maleate] | 0.0308 |

| SMILES | fraction of GFP-LC3-positive cells |
| --- | --- |
| CC1=CC(=O)C2=C(C)C[C@H](O)[C@@H]3[C@H](OC(=O)[C@H]3C)[C@@H]12.O [Austricine] | 0.0585 |
| Clc1ccc(C2CC3CCC2N3)cn1 (racemic) [epibatidine (+/-)] | 0.0633 |
| N#CC(C#N)=NNc1ccc(OC(F)(F)F)cc1 | 0.918 |
| C[C@@H]1O[C@@H](O[C@@H]2C=C3CCC4C(CC[C@]5(C)[C@@H](c6ccc(=O)oc6)CC[C@]45O)[C@@]3(C)CC2)[C@H](O)[C@H](O)[C@H]1O (stereo partly drawn) [Proscillaridin A] | 0.0563 |
| CN1CCC2=C[C@H](O)[C@H]3OC(=O)c4cc5c(cc4[C@H]3[C@@H]21)OCO5 [Hippeastrine hydrobromide] | 0.0629 |
| CN1Cc2c(ccc3c2OCO3)[C@@H]2[C@H]1c1cc3c(cc1C[C@@H]2O)OCO3.O [Chelidonine (+)] | 0.593 |
| CN1CCc2cc3c(cc2[C@H]1[C@@H]1OC(=O)c2c1ccc1c2OCO1)OCO3 [Bicuculline (+)] | 0.0481 |
| CCCCCC[C@H]1C(=O)O[C@H](C)C(NC(=O)c2cccc(NC=O)c2O)C(=O)O[C@@H](C)[C@@H]1OC(=O)CC(C)C (stereo partly drawn) [Antimycin A] | 0.0705 |
| CC/C=C\C[C@@H](/C=C/C=C\C/C=C\C/C=C\CCCC(=O)O)OO | 0.0447 |
| C/C1=C/C(=O)O[C@@H]2C[C@@H](CC[C@H](C)/C=C\CC1)O[C@@](O)([C@@H]1CSC(=O)N1)C2 [Latrunculin B] | 0.94 |
| COC1=CC(=O)OC(/C=C/c2ccccc2)C1 (racemic) [Kavain (+/-)] | 0.0407 |
| O=c1[nH]c2ccccc2n1C1CCN(CCCC(c2ccc(F)cc2)c2ccc(F)cc2)CC1 [Pimozide] | 0.0546 |
| COc1cc([C@@H]2c3cc4c(cc3[C@H](O)[C@H]3COC(=O)[C@H]23)OCO4)cc(OC)c1OC [Podophyllotoxin] | 0.682 |
| COc1ccc2c(c1OC)CN1CCc3cc4c(cc3C1C2)OCO4 (stereo not drawn) [(d,l)-Tetrahydroberberine] | 0.0361 |
| COc1ccc2c(c1OC)C(=O)O[C@@H]2[C@H]1c2cc3c(cc2CCN1C)OCO3.Cl [Hydrastine hydrochloride] | 0.0565 |
| CCCCC/C=C\C/C=C\C/C=C\C/C=C\CCCC(=O)NCCO [Anandamide (20:4, n-6)] | 0.0367 |
| CCCCC/C=C\C/C=C\C/C=C\C/C=C\CCCC(=O)NCCO | 0.0573 |
| COC(=O)[C@@]1(O)C[C@@H]2O[C@@]1(C)n1c3ccccc3c3c4c(c5c6ccccc6n2c5c31)C(=O)NC4 | 0.16 |
